{"source": "PubChem BioAssay (EPA / NIEHS)", "note": "Calls of active or inactive are those of the source. Rule for the calls: active = hit-call score of the fitted dose curve at least 0.9, where 1 is the maximum; inactive = score below 0.9.", "data": [{"assay": "CEETOX_H295R_PROG: CeeTox H295R High-throughput Steroidogenesis Assay for Progesterone (PROG) (AID 2283442);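 for AC50: human H295R adrenal cells primed with 10 µM forskolin before dosing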", "settings": "actives raise or lower the signal", "method": "CEETOX_H295R is a cell-based, multiplexed-readout assay that uses H295R, a human adrenal gland cell line, with measurements taken at 48 hours after chemical dosing in a 96-well plate.CEETOX_H295R_PROG is one of 23 assay component(s) measured or calculated from the CEETOX_H295R assay. It is designed to make measurements of hormone induction, a form of inducible reporter, as detected with absorbance signals by HPLC-MS-MS technology.Data from the assay component CEETOX_H295R_PROG was analyzed into 1 assay endpoint. This assay endpoint, CEETOX_H295R_PROG, was analyzed with bidirectional fitting relative to DMSO as the negative control and baseline of activity. Using a type of inducible reporter, gain or loss-of-signal activity using HPLC-MS-MS was used to understand synthesis of Progesterone in H295R cell line at 48hr of chemical exposure. To generalize the intended target to other relatable targets, this assay endpoint is annotated to the steroid hormone intended target family, where the subfamily is progestagens.\nCell culture and media preparation procedures were conducted in accordance with OECD Test No. 456 guidelines, with minor modifications. H295R cells (ATCC CRL-2128) were expanded for 5 passages and frozen in batches in liquid nitrogen. Prior to the steroidogenesis assay, H295R cells were thawed and passed at least 4 times. The maximum passage was 10. Cells were maintained in a 1:1 mixture of DMEM/F12 supplemented with 5ml/L ITS+ Premix (BD Bioscience) and 12.5 ml/L Nu-Serum (BD Bioscience). After seeding cells into 96-well plates at 50-60% confluency, cells were allowed to adhere overnight. Prior to chemical testing, culture medium was replaced with 175 uL medium containing 10 uM forskolin to stimulate steroidogenesis for 48 hours. Following prestimulation, forskolin medium was replaced with medium containing test chemical solubilized in DMSO (ensuring a final concentration of 0.1% DMSO). Test chemicals were incubated for 48 hours, then the medium was removed and split into 2 vials containing approximately 75uL each, and stored at -80 C prior to hormone analysis. For steroid quantification, media samples were shipped to OpAns, LLC (Durham, NC) on dry ice, and samples were thawed to room temperature prior to liquid-liquid extraction. Steroid hormones were extracted from media samples using methyl tertbutyl ether (MTBE). An extra derivatization with dansyl chloride was included for estrogen (estrone and estradiol) detection only. Steroid hormones were separated by HPLC, eluted using a reverse phase C18 gradient with electrospray positive ionization, followed by quantification by tandem mass spectrometry (MS/MS). Data were acquired on a MassHunter Workstation Acquisition version B03.01 (Agilent Technologies, Inc.) and processed using MassHunter Quantitative Analysis for QQQ. Accuracy was determined for each hormone analyte from 3 standards to determine upper and lower limits of quantification (ULOQ and LLOQ, respectively) using a 7-point standard curve. Precision and accuracy of the extraction and quantification methods were calculated as the percent relative standard deviation (%RSD) of the spiked standards and percent spiked standard recovered, respectively. The goal was to achieve 100% accuracy (i.e., recover all spiked-in standard at quantification with minimal loss during run time) and good precision (i.e., have %RSD <15% to ensure reproducibility). Test medium was removed following chemical exposure, and cell viability was evaluated in the same wells by MTT. MTT procedures were as follows: after removal of test medium, 500 uL of 0.5 mg/ml of 3-[4,5-dimethylthiazol-2-y]2,5-diphenyltetrazoliumbromide solution was added to the cells. Following a 4-hour incubation at 37 C and 5% CO2 to allow formazan-crystal formation, the MTT solution was removed and blue formazan salt crystals were solubilized using 500uL anhydrous isopropanol with shaking for 20 minutes. Absorbance was read at 570 and 650nm using a Packard Fusion microplate reader. […]", "values": [{"compound": "CCN(CC)c1ccc(N=Nc2ccccc2)cc1", "outcome": "inactive"}, {"compound": "Nc1cccnc1N", "outcome": "inactive"}, {"compound": "CC1CCCCC1", "outcome": "inactive"}, {"compound": "CCCCCCCCCCCCC[N+](C)(C)Cc1ccccc1", "AC50": "159 nM (active)"}, {"compound": "CCN(CC)c1ccc(C=O)cc1", "outcome": "inactive"}, {"compound": "O=C1c2ccccc2C(=O)c2c(Cl)cccc21", "outcome": "inactive"}, {"compound": "O=C1C=CC(=O)N1c1ccccc1", "outcome": "inactive"}, {"compound": "CSc1ccc(O)cc1C", "outcome": "inactive"}, {"compound": "CCCCCCCCCc1ccc(OCCO)cc1", "outcome": "inactive"}, {"compound": "CCn1c2ccccc2c2ccccc21", "outcome": "inactive"}, {"compound": "O=c1[nH]cccc1O", "outcome": "inactive"}, {"compound": "OCCC(O)CO", "note": "(stereo not given)", "outcome": "inactive"}, {"compound": "CCOCOCC", "outcome": "inactive"}, {"compound": "C[C@]12CC[C@H]3C(=CCc4cc(O)ccc43)[C@@H]1CCC2=O", "AC50": "502 nM (active)"}, {"compound": "O=C(c1ccccc1)c1ccc(Cl)cc1", "outcome": "inactive"}, {"compound": "Cc1cccc(C)n1", "outcome": "inactive"}, {"compound": "CCCCC(CC)COC(=O)c1ccc(N(C)C)cc1", "note": "(stereo not given)", "AC50": "6010 nM (active)"}, {"compound": "CN1CN(C)CN(C)C1", "outcome": "inactive"}, {"compound": "Cc1cc(O)c(C(C)(C)C)cc1C(C)(C)C", "AC50": "2640 nM (active)"}, {"compound": "N#Cc1ccccc1O", "outcome": "inactive"}]}]}
